Entries with a potency or affinity are not part of this list.
system: Staphylococcus aureus; settings: Concentration 20 uM; ASSAY_TEST Inhibition of Bacterial Growth; detection method Absorption (OD600); MEDIA CAMHB; plate type 384well; NBS; CORNING #3640; time 18 hr

| Compound | Inhibition [%] |
| --- | --- |
| CC(Oc1cccc(Cl)c1)C(=O)Nc1ccc2oc(-c3ccncc3)nc2c1 (configuration not stated) | 60.53 |
| Nc1nc(N)c2c3c(sc2n1)CN(Cc1ccccc1)CC3 | 15.72 |
| CCN(CC)CCCN1CCN(C(=O)c2cccc(-c3noc(C(F)(F)F)n3)c2)CC1 | -0.71 |
| CC(C)n1ncc2c(C(=O)NCC(c3cccs3)N3CCOCC3)cc(-c3ccccc3)nc21 (configuration not stated) | 11.85 |
| O=C(C1CCN(c2cc(-n3cccc3)ncn2)CC1)N1CCc2ccccc2C1 | 7.19 |
| CCOc1ccc2cc(-c3nn(CC4CCN(C)CC4)c4ncnc(N)c34)ccc2c1.Cl | 18.54 |
| CC(C)(C)n1nc(-c2ccccc2)c2c(N)ncnc21 | 6.95 |
| Cc1ccc(-c2nc(CN(Cc3ccccn3)C(C)C)cs2)o1 | 63.05 |
| COc1ccc(OC(C)C(=O)Nc2ccc(Cl)cc2C)cc1 (configuration not stated) | 11.95 |
| O=C(Nc1nnc(S)s1)c1cc(Br)ccc1Cl | 0.16 |
| O=C(c1ccc(NCCO)cc1)C1C[C@H]1c1ccc(Cl)cc1 (some centres not stated) | 8.07 |
| COC(=O)c1ccc(F)cc1NS(=O)(=O)c1cccc(-c2cnn(Cc3ccccc3)c2)c1 | 11.02 |
| CC1(C)Cc2c(c(N3CCOCC3)nc3snc(Br)c23)CO1 | 19.87 |
| Cl.Cn1ccnc1CNCCS(=O)(=O)c1cccc(Nc2ccc(-c3cccc(F)c3)cn2)c1 | 24.8 |
| Cc1nn(C)cc1C(C)Nc1nncc(-c2ccc(C(F)(F)F)cc2)n1 (configuration not stated) | 2.57 |
| O=C(Nc1cnc2ccccc2c1)c1cccc(-n2cnnn2)c1 | 5.61 |
| COc1ccccc1C(C)NCC(=O)Nc1cc(C(F)(F)F)ccc1Cl (configuration not stated) | 10.99 |
| CCC(NC(=O)c1ccccc1NC(=O)c1ccc(C)cc1)C(=O)OC (configuration not stated) | 17.84 |

| Compound | Inhibition [%] |
| --- | --- |
| CCOc1ccc(-c2nc(CNCCc3ccc(F)cc3)cs2)cc1 | 30.74 |
| CCCn1c(CNc2ccccc2O)nc2ccccc21 | 17.07 |
| Cc1[nH]c2cc(F)cc(F)c2c(=O)c1-c1ccc(Oc2ccc(OC(F)(F)F)cc2)cc1 | 11.17 |
| Cc1cc(Nc2ccc(C(F)(F)F)cc2)n2ccnc2n1 | 20.89 |
| CC(C)(C)c1ccc(N[C@@H]2CCCC[C@H]2NC(=O)c2ccco2)cc1 | 7.06 |
| CN1CCCC1CCO[C@](C)(c1ccccc1)c1ccc(Cl)cc1.O=C(O)/C=C/C(=O)O (some centres not stated) | 18.42 |
| CCC(=O)Nc1ccccc1C(=O)Nc1ccccn1 | 18.51 |
| CC(C)=CCC/C(C)=C\CNCCNC1C2CC3CC(C2)CC1C3 (configuration not stated) | 37.58 |
| CN1CCN(S(=O)(=O)c2ccc(-c3ccc4c(Nc5ncc(Cl)cn5)ccnc4c3)cc2)CC1 | 23.03 |
| OC[C@H]1O[C@@H](n2c3ccc(Cl)cc3c3c(-c4cc5ccccc5o4)ncnc32)C(O)[C@H]1O (some centres not stated) | 9.2 |
| c1ccc(Oc2ccc(-c3cc(CN4CCOCC4)[nH]n3)cc2)cc1 | 15.12 |
| NS(=O)(=O)c1cccc(-c2ccc3ncc(N4CCOCC4)nc3c2)c1 | 16.94 |
| COc1ccc(C2=NN(C3CCCCCC3)C(=O)C2(C)C)cc1OCCCCOc1ccc(-c2nn[nH]n2)cc1 | 39.77 |
| CC(C)(C)OC(=O)N1CCC(Cn2nc(-c3cnc4ccccc4c3)c3c(N)ncnc32)CC1 | 18.54 |
| CCOc1ccccc1C(=O)Nc1cccc(-c2nc3ncccn3c2C)c1 | 2.54 |
| COc1ccc(Cl)cc1NC(=O)CN(C)C(=O)c1cnn(-c2ccccc2)n1 | 8.96 |
| Cc1ccc(C(=O)Nc2ccc(S(=O)(=O)O)c3cc(S(=O)(=O)O)cc(S(=O)(=O)O)c23)cc1NC(=O)c1cccc(NC(=O)Nc2cccc(C(=O)Nc3cc(C(=O)Nc4ccc(S(=O)(=O)O)c5cc(S(=O)(=O)O)cc(S(=O)(=O)O)c45)ccc3C)c2)c1 [SURAMIN] | 23.13 |
| Cc1cc(NC(=O)c2ccc(S(=O)(=O)N(Cc3ccccc3)C(C)C)cc2)no1 | 10.98 |

system: Escherichia coli; settings: Concentration 20 uM; ASSAY_TEST Inhibition of Bacterial Growth; detection method Absorption (OD600); MEDIA CAMHB; plate type 384well; NBS; CORNING #3640; time 18 hr

| Compound | Inhibition [%] |
| --- | --- |
| CC(Oc1cccc(Cl)c1)C(=O)Nc1ccc2oc(-c3ccncc3)nc2c1 (configuration not stated) | 7.3 |
| Nc1nc(N)c2c3c(sc2n1)CN(Cc1ccccc1)CC3 | 6.81 |
| CCN(CC)CCCN1CCN(C(=O)c2cccc(-c3noc(C(F)(F)F)n3)c2)CC1 | -1.62 |
| CC(C)n1ncc2c(C(=O)NCC(c3cccs3)N3CCOCC3)cc(-c3ccccc3)nc21 (configuration not stated) | 3.42 |
| O=C(C1CCN(c2cc(-n3cccc3)ncn2)CC1)N1CCc2ccccc2C1 | 12.02 |
| CCOc1ccc2cc(-c3nn(CC4CCN(C)CC4)c4ncnc(N)c34)ccc2c1.Cl | 8.02 |
| CC(C)(C)n1nc(-c2ccccc2)c2c(N)ncnc21 | -3.37 |
| Cc1ccc(-c2nc(CN(Cc3ccccn3)C(C)C)cs2)o1 | 8.22 |
| COc1ccc(OC(C)C(=O)Nc2ccc(Cl)cc2C)cc1 (configuration not stated) | 5.14 |
| O=C(Nc1nnc(S)s1)c1cc(Br)ccc1Cl | 4.27 |
| O=C(c1ccc(NCCO)cc1)C1C[C@H]1c1ccc(Cl)cc1 (some centres not stated) | -0.72 |
| COC(=O)c1ccc(F)cc1NS(=O)(=O)c1cccc(-c2cnn(Cc3ccccc3)c2)c1 | 13.23 |
| CC1(C)Cc2c(c(N3CCOCC3)nc3snc(Br)c23)CO1 | 4.52 |
| Cl.Cn1ccnc1CNCCS(=O)(=O)c1cccc(Nc2ccc(-c3cccc(F)c3)cn2)c1 | 8.19 |
| Cc1nn(C)cc1C(C)Nc1nncc(-c2ccc(C(F)(F)F)cc2)n1 (configuration not stated) | 3.9 |
| O=C(Nc1cnc2ccccc2c1)c1cccc(-n2cnnn2)c1 | -2.29 |
| COc1ccccc1C(C)NCC(=O)Nc1cc(C(F)(F)F)ccc1Cl (configuration not stated) | 8.42 |
| CCC(NC(=O)c1ccccc1NC(=O)c1ccc(C)cc1)C(=O)OC (configuration not stated) | 3.87 |

| Compound | Inhibition [%] |
| --- | --- |
| CCOc1ccc(-c2nc(CNCCc3ccc(F)cc3)cs2)cc1 | 7.75 |
| CCCn1c(CNc2ccccc2O)nc2ccccc21 | 4.85 |
| Cc1[nH]c2cc(F)cc(F)c2c(=O)c1-c1ccc(Oc2ccc(OC(F)(F)F)cc2)cc1 | -0.95 |
| Cc1cc(Nc2ccc(C(F)(F)F)cc2)n2ccnc2n1 | 9.89 |
| CC(C)(C)c1ccc(N[C@@H]2CCCC[C@H]2NC(=O)c2ccco2)cc1 | 10.16 |
| CN1CCCC1CCO[C@](C)(c1ccccc1)c1ccc(Cl)cc1.O=C(O)/C=C/C(=O)O (some centres not stated) | 10.75 |
| CCC(=O)Nc1ccccc1C(=O)Nc1ccccn1 | 10.48 |
| CC(C)=CCC/C(C)=C\CNCCNC1C2CC3CC(C2)CC1C3 (configuration not stated) | 10.47 |
| CN1CCN(S(=O)(=O)c2ccc(-c3ccc4c(Nc5ncc(Cl)cn5)ccnc4c3)cc2)CC1 | 2.97 |
| OC[C@H]1O[C@@H](n2c3ccc(Cl)cc3c3c(-c4cc5ccccc5o4)ncnc32)C(O)[C@H]1O (some centres not stated) | 8.79 |
| c1ccc(Oc2ccc(-c3cc(CN4CCOCC4)[nH]n3)cc2)cc1 | 2.47 |
| NS(=O)(=O)c1cccc(-c2ccc3ncc(N4CCOCC4)nc3c2)c1 | 14.17 |
| COc1ccc(C2=NN(C3CCCCCC3)C(=O)C2(C)C)cc1OCCCCOc1ccc(-c2nn[nH]n2)cc1 | -0.89 |
| CC(C)(C)OC(=O)N1CCC(Cn2nc(-c3cnc4ccccc4c3)c3c(N)ncnc32)CC1 | 10.38 |
| CCOc1ccccc1C(=O)Nc1cccc(-c2nc3ncccn3c2C)c1 | 10.22 |
| COc1ccc(Cl)cc1NC(=O)CN(C)C(=O)c1cnn(-c2ccccc2)n1 | -2.51 |
| Cc1ccc(C(=O)Nc2ccc(S(=O)(=O)O)c3cc(S(=O)(=O)O)cc(S(=O)(=O)O)c23)cc1NC(=O)c1cccc(NC(=O)Nc2cccc(C(=O)Nc3cc(C(=O)Nc4ccc(S(=O)(=O)O)c5cc(S(=O)(=O)O)cc(S(=O)(=O)O)c45)ccc3C)c2)c1 [SURAMIN] | 7.96 |
| Cc1cc(NC(=O)c2ccc(S(=O)(=O)N(Cc3ccccc3)C(C)C)cc2)no1 | 6.09 |
